Measured values published in PubChem BioAssay AID1159580 (chemical genetic matrix, 2015).
About 2,000 (36%) of roughly 5,500 compounds were called active. Another 18% or so got no clear call; they are omitted. Rule as the data show it: active = normalized growth mostly below about 0.91 (no sharp cut-off); inconclusive = no clear call, values can overlap the other calls; inactive = mostly above about 0.92. The list shows a part of the results.

Test: chemical genetic growth profiling, strain panel (AID 1159580);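 also: tested at 20 µM; growth read once vehicle control cultures reached saturation at 30 °C; 1 = growth at the plate median or of vehicle wells; lower values mean less growth of the strain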
Conditions: growth OD
[1] = S. cerevisiae deletion strains, locus YDR150W, strain NUM1, stronger effect = lower value
[2] = S. cerevisiae deletion strains, locus YGR078C, strain PAC10, stronger effect = lower value
[3] = S. cerevisiae deletion strains, locus YMR307W, strain GAS1, stronger effect = lower value
[4] = S. cerevisiae deletion strains, locus YNL128W, strain TEP1, stronger effect = lower value
[5] = S. cerevisiae deletion strains, locus YNL322C, strain KRE1, stronger effect = lower value
[6] = S. cerevisiae deletion strains, locus YPL055C, strain LGE1, stronger effect = lower value
[7] = S. cerevisiae deletion strains, locus YPL241C, strain CIN2, stronger effect = lower value

Measured: normalized growth

CNCCc1c[nH]c2ccc(O)cc12
inactive: S. cerevisiae deletion strains, locus YAL040C, strain CLN3, stronger effect = lower value 1.01 | S. cerevisiae deletion strains, locus YCL061C, strain MRC1 (second series), stronger effect = lower value 1.01 | [1] 0.994 | S. cerevisiae deletion strains, locus YDR363W, strain ESC2, stronger effect = lower value 1.01 | S. cerevisiae deletion strains, locus YER002W, strain NOP16, stronger effect = lower value 1.01 | [2] 1.02 | [3] 1 | [4] 1 | S. cerevisiae deletion strains, locus YNL175C, strain NOP13, stronger effect = lower value 1.01 | S. cerevisiae deletion strains, locus YNL197C, strain WHI3, stronger effect = lower value 1.02 | S. cerevisiae deletion strains, locus YNL224C, strain SQS1, stronger effect = lower value 1.01 | [5] 1.02 | S. cerevisiae deletion strains, locus YOR083W, strain WHI5 (second series), stronger effect = lower value 1.01 | [6] 1.01 | [7] 1

NCCc1cccc(O)c1
inactive: S. cerevisiae deletion strains, locus YAL013W, strain DEP1, stronger effect = lower value 1.01 | S. cerevisiae deletion strains, locus YBR021W, strain FUR4, stronger effect = lower value 0.972 | S. cerevisiae deletion strains, locus YBR229C, strain ROT2, stronger effect = lower value 0.983 | S. cerevisiae deletion strains, locus YCL029C, strain bik1, stronger effect = lower value 0.981 | S. cerevisiae deletion strains, locus YDL035C, strain GPR1, stronger effect = lower value 1.01 | S. cerevisiae deletion strains, locus YDL074C, strain BRE1, stronger effect = lower value 1.01 | S. cerevisiae deletion strains, locus YDL101C, strain DUN1, stronger effect = lower value 0.985 | S. cerevisiae deletion strains, locus YDL134C, strain PPH21, stronger effect = lower value 0.984 | S. cerevisiae deletion strains, locus YDL185W, strain tfp1, stronger effect = lower value 0.989 | S. cerevisiae deletion strains, locus YDL192W, strain arf1, stronger effect = lower value 0.979 | S. cerevisiae deletion strains, locus YDR101C, strain arx1, stronger effect = lower value 0.985 | [1] 1 | S. cerevisiae deletion strains, locus YDR162C, strain NBP2, stronger effect = lower value 0.996 | S. cerevisiae deletion strains, locus YDR318W, strain mcm21, stronger effect = lower value 0.983 | S. cerevisiae deletion strains, locus YDR388W, stronger effect = lower value 0.981 | S. cerevisiae deletion strains, locus YDR502C, strain sam2, stronger effect = lower value 0.992 | S. cerevisiae deletion strains, locus YEL061C, strain CIN8, stronger effect = lower value 0.994 | S. cerevisiae deletion strains, locus YER110C, stronger effect = lower value 0.985 | S. cerevisiae deletion strains, locus YER155C, strain BEM2, stronger effect = lower value 0.951 | S. cerevisiae deletion strains, locus YER167W, strain BCK2, stronger effect = lower value 0.982 | S. cerevisiae deletion strains, locus YGL078C, strain dbp3, stronger effect = lower value 0.989 | S. cerevisiae deletion strains, locus YGL086W, strain mad1, stronger effect = lower value 0.976 | S. cerevisiae deletion strains, locus YGL248W, strain PDE1, stronger effect = lower value 0.982 | [2] 1 | S. cerevisiae deletion strains, locus YGR135W, strain pre9, stronger effect = lower value 0.982 | S. cerevisiae deletion strains, locus YGR229C, strain SMI1, stronger effect = lower value 1.05 | S. cerevisiae deletion strains, locus YGR252W, strain gcn5, stronger effect = lower value 0.952 | S. cerevisiae deletion strains, locus YHR030C, strain SLT2, stronger effect = lower value 0.994 | S. cerevisiae deletion strains, locus YHR079C, strain IRE1 (second series), stronger effect = lower value 0.986 | S. cerevisiae deletion strains, locus YHR094C, strain hxt1, stronger effect = lower value 0.992 | S. cerevisiae deletion strains, locus YHR129C, strain ARP1, stronger effect = lower value 0.987 | S. cerevisiae deletion strains, locus YHR200W, strain rpn10, stronger effect = lower value 0.974 | S. cerevisiae deletion strains, locus YIL066C, strain RNR3, stronger effect = lower value 0.996 | S. cerevisiae deletion strains, locus YIL073C, strain SPO22, stronger effect = lower value 0.946 | S. cerevisiae deletion strains, locus YIL125W, strain kgd1, stronger effect = lower value 0.984 | S. cerevisiae deletion strains, locus YIR030C, strain dcg1, stronger effect = lower value 0.991 | S. cerevisiae deletion strains, locus YJL095W, strain BCK1, stronger effect = lower value 1 | S. cerevisiae deletion strains, locus YJL134W, strain LCB3, stronger effect = lower value 0.992 | S. cerevisiae deletion strains, locus YJL168C, strain set2, stronger effect = lower value 0.987 | S. cerevisiae deletion strains, locus YJL187C, strain SWE1 (second series), stronger effect = lower value 0.991 | S. cerevisiae deletion strains, locus YJR043C, strain POL32, stronger effect = lower value 0.979 | S. cerevisiae deletion strains, locus YJR075W, strain HOC1, stronger effect = lower value 0.998 | S. cerevisiae deletion strains, locus YKL009W, strain mrt4, stronger effect = lower value 0.965 | S. cerevisiae deletion strains, locus YKL068W, stronger effect = lower value 0.992 | S. cerevisiae deletion strains, locus YKL085W, strain MDH1 (second series), stronger effect = lower value 0.987 | S. cerevisiae deletion strains, locus YKL085W, strain MDH1, stronger effect = lower value 0.987 | S. cerevisiae deletion strains, locus YKL190W, strain CNB1, stronger effect = lower value 0.997 | S. cerevisiae deletion strains, locus YKR001C, strain vps1, stronger effect = lower value 0.976 | S. cerevisiae deletion strains, locus YLR039C, strain RIC1, stronger effect = lower value 0.972 | S. cerevisiae deletion strains, locus YLR058C, strain SHM2, stronger effect = lower value 0.992 | S. cerevisiae deletion strains, locus YLR102C, strain apc9, stronger effect = lower value 0.99 | S. cerevisiae deletion strains, locus YLR262C, strain YPT6, stronger effect = lower value 0.997 | S. cerevisiae deletion strains, locus YLR268W, strain sec22, stronger effect = lower value 0.989 | S. cerevisiae deletion strains, locus YLR330W, strain CHS5, stronger effect = lower value 0.99 | S. cerevisiae deletion strains, locus YLR342W, strain FKS1 (second series), stronger effect = lower value 0.963 | S. cerevisiae deletion strains, locus YLR371W, strain rom2, stronger effect = lower value 0.991 | S. cerevisiae deletion strains, locus YLR418C, strain cdc73, stronger effect = lower value 0.985 | S. cerevisiae deletion strains, locus YML016C, strain PPZ1, stronger effect = lower value 0.985 | S. cerevisiae deletion strains, locus YML032C, strain rad52, stronger effect = lower value 0.978 | S. cerevisiae deletion strains, locus YML124C, strain tub3, stronger effect = lower value 0.989 | S. cerevisiae deletion strains, locus YMR078C, strain ctf18, stronger effect = lower value 0.983 | S. cerevisiae deletion strains, locus YMR223W, strain ubp8, stronger effect = lower value 0.979 | S. cerevisiae deletion strains, locus YMR263W, strain SAP30, stronger effect = lower value 1 | [3] 0.991 | S. cerevisiae deletion strains, locus YNL067W, strain RPL9B, stronger effect = lower value 1.01 | [4] 1.03 | S. cerevisiae deletion strains, locus YNL153C, strain GIM3, stronger effect = lower value 0.996 | S. cerevisiae deletion strains, locus YNL233W, strain BNI4, stronger effect = lower value 0.989 | S. cerevisiae deletion strains, locus YNL250W, strain rad50, stronger effect = lower value 0.984 | S. cerevisiae deletion strains, locus YNL271C, strain bni1, stronger effect = lower value 0.991 | S. cerevisiae deletion strains, locus YNL298W, strain CLA4, stronger effect = lower value 0.98 | S. cerevisiae deletion strains, locus YNL307C, strain MCK1, stronger effect = lower value 0.981 | [5] 0.998 | S. cerevisiae deletion strains, locus YNR052C, strain pop2, stronger effect = lower value 0.987 | S. cerevisiae deletion strains, locus YOL006C, strain TOP1, stronger effect = lower value 0.986 | S. cerevisiae deletion strains, locus YOL012C, strain htz1 0.834 | S. cerevisiae deletion strains, locus YOL147C, strain pex11, stronger effect = lower value 0.986 | S. cerevisiae deletion strains, locus YOR061W, strain CKA2, stronger effect = lower value 0.991 | S. cerevisiae deletion strains, locus YOR069W, strain VPS5, stronger effect = lower value 0.988 | S. cerevisiae deletion strains, locus YOR136W, strain idh2, stronger effect = lower value 0.975 | S. cerevisiae deletion strains, locus YOR144C, strain elg1, stronger effect = lower value 0.986 | S. cerevisiae deletion strains, locus YOR184W, strain ser1, stronger effect = lower value 0.965 | S. cerevisiae deletion strains, locus YOR316C, strain cot1, stronger effect = lower value 0.989 | [6] 1.04 | [7] 1 | S. cerevisiae deletion strains, locus YPR119W, strain clb2, stronger effect = lower value 0.992 | S. cerevisiae deletion strains, locus YPR141C, strain kar3, stronger effect = lower value 0.988 | S. cerevisiae deletion strains, locus YPR163C, strain tif3, stronger effect = lower value 0.984 | S. cerevisiae deletion strains, locus YPR167C, strain met16, stronger effect = lower value 0.981 | S. cerevisiae deletion strains, strain wtn01, stronger effect = lower value 0.987 | S. cerevisiae strains, strain wild type, stronger effect = lower value 1.02
